The source made the active and inactive calls. The calls were made as follows: active = hit-call score of the fitted dose curve at least 0.9, where 1 is the maximum; inactive = score below 0.9.
Key:
[1] = ATG_GRE_CIS: Attagene CIS-FACTORIAL HepG2 Assay for human Glucocorticoid Response Elements (GRE) (AID 2282947); settings: HepG2 GRE cis-reporter, Attagene multiplex mRNA; actives raise or lower the signal
Outline: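 Transiently transfected HepG2 cells carrying GRE cis-reporter units (endogenous TF activity) dosed 24 h; reporter mRNA quantified by RT-PCR, 6-FAM labelling, HpaI digestion and capillary electrophoresis. Bidirectional fit versus DMSO baseline.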

[2] = ATG_ISRE_CIS: Attagene CIS-FACTORIAL HepG2 Assay for human Interferon Regulatory Factor 1 (IRF1) binding to an Interferon-Stimulated Response Element (ISRE) (AID 2282948); settings: HepG2 ISRE cis-reporter (Attagene), mRNA transcription readout; actives raise or lower the signal
Outline: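 Transiently transfected HepG2 cells carrying cis-element reporter units, dosed 24 hours. Reporter mRNA quantified by RT-PCR, fluorescent primer extension, HpaI digestion and capillary electrophoresis. Bidirectional fitting relative to DMSO.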

[3] = ATG_M_32_CIS: Attagene CIS-FACTORIAL HepG2 Assay for M32 Transcription Factor (Internal Marker) (AID 2282949); settings: HepG2 Attagene cis-factorial M32 reporter, mRNA; actives raise or lower the signal;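 also: background control marker of the multiplexed CIS panel rather than a real target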
Outline: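 HepG2 cells transiently transfected with multiplexed cis-regulated reporter units, dosed 24 h. Reporter mRNA quantified by RT-PCR, 6-FAM labelling, HpaI digestion and capillary electrophoresis; bidirectional fit vs DMSO.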

[4] = ATG_M_06_CIS: Attagene CIS-FACTORIAL HepG2 Assay for M06 Transcription Factor (Internal Marker) (AID 2282950); settings: HepG2 Attagene CIS-FACTORIAL M06 internal marker reporter; actives raise or lower the signal
Outline: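 Terse: HepG2, transient MRTU transfection (FuGene 6), 24 h dosing; total RNA, oligo(dT) RT, PCR, FAM label, HpaI cut, capillary electrophoresis; bidirectional fit vs DMSO baseline; background-control endpoint.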

[5] = target: Hepatocyte nuclear factor 6 (Homo sapiens) (UniProt Q9UBC0); experiment: ATG_HNF6_CIS: Attagene CIS-FACTORIAL HepG2 Assay for human Hepatocyte Nuclear Factor 6 (HNF6) (AID 2282952); settings: HepG2 Attagene cis-factorial HNF6 reporter transcription; actives raise or lower the signal
Outline: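 Reporter mRNA induction or loss in HepG2 after 24 h exposure; transient cis-MRTU transfection; fragments quantified by capillary electrophoresis; bidirectional analysis, DMSO as negative control.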

[6] = target: Heat shock factor protein 1 (Homo sapiens) (UniProt Q00613); experiment: ATG_HSE_CIS: Attagene CIS-FACTORIAL HepG2 Assay for human Heat Shock Transcription Factor 1 (HSE) (AID 2282953); settings: HepG2 HSE cis-reporter, Attagene RNA transcription; actives raise or lower the signal
Outline: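 Read-out: fluorescence of reporter-specific RT-PCR fragments separated by capillary electrophoresis. HepG2 carrying transfected cis-element reporter units; 24 h dosing; activity fitted in both directions relative to DMSO baseline.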

[7] = ATG_MRE_CIS: Attagene CIS-FACTORIAL HepG2 Assay for human Metal Responsive Element (MRE) (AID 2282954); settings: HepG2 MRE cis-reporter transcription, Attagene multiplex; actives raise or lower the signal
Outline: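 HepG2 cells transiently transfected with cis-element-driven reporter units; mRNA measured 24 h after dosing. Reporter transcripts quantified by RT-PCR, FAM labelling, HpaI digestion and capillary electrophoresis; bidirectional fit versus DMSO.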

[8] = ATG_PBREM_CIS: Attagene CIS-FACTORIAL HepG2 Assay for human Phenobarbital-responsive Enhancer Module (PBREM) (AID 2282955); settings: HepG2 PBREM cis-reporter, Attagene multiplexed transcription; actives raise or lower the signal
Outline: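 Endogenous transcription factor activity was read from reporter transcripts in transiently transfected human HepG2 liver cells after 24 h dosing. RT-PCR products were fluorescently labelled, HpaI-cut and sized by capillary electrophoresis; activity fitted bidirectionally against DMSO baseline.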

[9] = target: Paired box protein Pax-6 (Homo sapiens) (UniProt P26367); experiment: ATG_Pax6_CIS: Attagene CIS-FACTORIAL HepG2 Assay for human Paired Box 6 (PAX6) (AID 2282956); settings: HepG2 CIS-FACTORIAL PAX6 reporter transcription, RNA readout; actives raise or lower the signal
Outline: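 HepG2 cells transiently transfected with cis-promoter-driven multiplexed reporter units sensing endogenous transcription factor activity; 24 h chemical exposure. Reporter mRNA quantified by RT-PCR, 6-FAM labelling, HpaI digestion and capillary electrophoresis; bidirectional fit versus DMSO baseline.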

[10] = ATG_RORE_CIS: Attagene CIS-FACTORIAL HepG2 Assay for human RAR-related Orphan Receptor Element (RORE) (AID 2282959); settings: HepG2 Attagene cis-factorial RORE reporter, mRNA; actives raise or lower the signal
Outline: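 RORE reporter transcripts reflecting endogenous factor activity were read after 24 h compound exposure of transfected HepG2 cells, using reverse transcription, PCR, fluorescent labelling and capillary electrophoresis sizing. Gain or loss fitted against DMSO.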

[11] = ATG_Sox_CIS: Attagene CIS-FACTORIAL HepG2 Assay for human SRY-box transcription factor (SOX) (AID 2282960); settings: HepG2 Attagene cis-factorial SOX reporter, mRNA; actives raise or lower the signal
Outline: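 Reporter transcripts, measured by RT-PCR and capillary electrophoresis of labelled fragments, report endogenous SOX transcription factor activity. Transiently transfected human HepG2 cells receive chemical for 24 h; changes in either direction are fitted relative to DMSO.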

[12] = target: Transcription factor Sp1 (Homo sapiens) (UniProt P08047); experiment: ATG_Sp1_CIS: Attagene CIS-FACTORIAL HepG2 Assay for human Specificity Protein 1 (Sp1) (AID 2282961); settings: HepG2 Sp1 cis-reporter transcription, actives raise or lower the signal
Outline: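 Read-out is reporter transcript level, measured by RT-PCR and fluorescent capillary electrophoresis after 24 h chemical treatment. System: transiently transfected HepG2 cells reporting endogenous transcription factor activity; gain or loss fitted against DMSO baseline.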

[13] = ATG_SREBP_CIS: Attagene CIS-FACTORIAL HepG2 Assay for human Sterol Regulatory Element Binding (SREBP) (AID 2282962); settings: HepG2 Attagene cis-factorial SREBP reporter, mRNA; actives raise or lower the signal
Outline: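 HepG2 cells transiently transfected with multiplexed cis-promoter reporter units sensing endogenous transcription factors; reporter mRNA measured 24 h after dosing by RT-PCR, 6-FAM labeling, HpaI digestion and capillary electrophoresis. Bidirectional fit versus DMSO.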

[14] = target: Signal transducer and activator of transcription 3 (Homo sapiens) (UniProt P40763); experiment: ATG_STAT3_CIS: Attagene CIS-FACTORIAL HepG2 Assay for human Signal Transducer and Activator of Transcription 3 (STAT3) (AID 2282963); settings: HepG2, Attagene cis-factorial STAT3 reporter transcription; actives raise or lower the signal
Outline: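 HepG2 cells transiently transfected with multiple cis-element-driven reporter units report endogenous transcription factor activity. After 24 h compound exposure, reporter mRNA is measured by RT-PCR, 6-FAM labelling, HpaI digestion and capillary electrophoresis. Fitted bidirectionally versus DMSO.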

[15] = ATG_TA_CIS: Attagene CIS-FACTORIAL HepG2 Assay for human TA Basal Promoter (AID 2282964); settings: HepG2 Attagene CIS-factorial TA basal promoter reporter; actives raise or lower the signal
Outline: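 Transfected HepG2, 24 h compound exposure; RNA → RT-PCR → FAM primer extension → HpaI cut → CE fluorescence. Gain/loss-of-signal fitted against DMSO negative control. Background-control readout.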

[16] = ATG_TCF_b_cat_CIS: Attagene CIS-FACTORIAL HepG2 Assay for human T-Cell-Factor with beta-catenin (TCF/b-cat) (AID 2282965); settings: HepG2 TCF/beta-catenin cis-reporter transcription, actives raise or lower the signal
Outline: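 HepG2, transient MRTU transfection, cis-element-driven reporters (endogenous TFs). 24 h compound exposure. Readout: reporter mRNA by RT-PCR + 6-FAM primer extension, HpaI digest, capillary electrophoresis. Gain/loss fit vs DMSO baseline.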

[17] = target: Hypoxia-inducible factor 1-alpha (Homo sapiens) (UniProt Q16665); experiment: ATG_HIF1a_CIS: Attagene CIS-FACTORIAL HepG2 Assay for human Hypoxia Inducible Factor 1 (HIF1A) (AID 2282951); settings: HepG2 Attagene cis-factorial HIF1a reporter transcription; actives raise or lower the signal
Outline: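 Activity is fitted in both directions relative to DMSO. Reporter transcripts are read by RT-PCR, fluorescent primer extension and capillary electrophoresis after 24 h chemical treatment. The cells are HepG2 carrying transiently transfected cis-element-driven reporter units responding to endogenous factors.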

[18] = ATG_PXRE_CIS: Attagene CIS-FACTORIAL HepG2 Assay for human Pregnane X Receptor Element (PXRE) (AID 2282957); settings: HepG2 Attagene CIS-FACTORIAL PXRE reporter, mRNA; actives raise or lower the signal
Outline: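 Transiently transfected HepG2 cells were dosed and incubated for 24 h. RNA was then isolated, DNase-treated, reverse-transcribed and reporter sequences amplified. Labeled, HpaI-digested fragments were quantified by capillary electrophoresis against DMSO.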

[19] = ATG_PPRE_CIS: Attagene CIS-FACTORIAL HepG2 Assay for human Peroxisome Proliferator-activated Response Element (PPRE) (AID 2282958); settings: HepG2 PPRE cis-element reporter, Attagene transcription factor profiling; actives raise or lower the signal
Outline: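 Endogenous PPRE-driven transcription is measured in HepG2 cells carrying transfected multi-reporter constructs. Reporter transcripts are quantified by RT-PCR, HpaI digestion and capillary electrophoresis 24 h after dosing. DMSO baseline, bidirectional fit.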

Measured: AC50

Chain of Signal transducer and activator of transcription 3 (Homo sapiens) (P40763 whole entry, looked up): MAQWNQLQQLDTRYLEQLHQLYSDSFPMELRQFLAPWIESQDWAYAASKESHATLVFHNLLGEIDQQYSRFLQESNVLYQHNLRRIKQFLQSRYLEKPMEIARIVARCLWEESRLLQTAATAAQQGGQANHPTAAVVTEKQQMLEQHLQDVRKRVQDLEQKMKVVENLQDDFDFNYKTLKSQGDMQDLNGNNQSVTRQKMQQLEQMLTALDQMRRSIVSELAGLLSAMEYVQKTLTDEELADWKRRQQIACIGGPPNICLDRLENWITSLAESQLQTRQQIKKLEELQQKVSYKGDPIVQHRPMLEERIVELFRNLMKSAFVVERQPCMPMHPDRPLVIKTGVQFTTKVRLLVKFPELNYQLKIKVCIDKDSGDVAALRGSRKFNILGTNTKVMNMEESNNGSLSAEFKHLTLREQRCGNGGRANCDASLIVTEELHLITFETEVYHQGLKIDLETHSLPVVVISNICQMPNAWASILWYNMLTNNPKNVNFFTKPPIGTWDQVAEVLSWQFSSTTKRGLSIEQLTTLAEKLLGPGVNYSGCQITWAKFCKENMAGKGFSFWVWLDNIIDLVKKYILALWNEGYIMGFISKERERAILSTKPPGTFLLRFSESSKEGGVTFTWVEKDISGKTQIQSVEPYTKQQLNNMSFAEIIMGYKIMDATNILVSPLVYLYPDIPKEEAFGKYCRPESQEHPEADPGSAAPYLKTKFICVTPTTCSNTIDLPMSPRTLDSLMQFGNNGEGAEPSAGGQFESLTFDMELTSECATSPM
Chain of Heat shock factor protein 1 (Homo sapiens) (Q00613 whole entry, looked up, the tested form may be a part): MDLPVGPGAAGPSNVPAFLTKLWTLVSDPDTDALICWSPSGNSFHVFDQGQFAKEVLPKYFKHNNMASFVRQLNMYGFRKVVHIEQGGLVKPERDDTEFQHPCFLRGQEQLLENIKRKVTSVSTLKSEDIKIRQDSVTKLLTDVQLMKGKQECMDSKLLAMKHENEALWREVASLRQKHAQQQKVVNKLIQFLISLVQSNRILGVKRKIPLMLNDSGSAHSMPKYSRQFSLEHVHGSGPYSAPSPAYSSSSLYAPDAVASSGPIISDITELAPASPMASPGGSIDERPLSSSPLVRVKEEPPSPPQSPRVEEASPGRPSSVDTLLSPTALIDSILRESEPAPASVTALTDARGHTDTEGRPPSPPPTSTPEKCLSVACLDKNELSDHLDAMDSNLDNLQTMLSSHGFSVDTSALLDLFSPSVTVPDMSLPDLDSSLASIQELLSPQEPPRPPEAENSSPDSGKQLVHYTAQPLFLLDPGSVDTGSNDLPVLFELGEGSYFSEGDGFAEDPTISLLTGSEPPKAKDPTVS
Chain of Hepatocyte nuclear factor 6 (Homo sapiens) (Q9UBC0 whole entry, looked up, the tested form may be a part): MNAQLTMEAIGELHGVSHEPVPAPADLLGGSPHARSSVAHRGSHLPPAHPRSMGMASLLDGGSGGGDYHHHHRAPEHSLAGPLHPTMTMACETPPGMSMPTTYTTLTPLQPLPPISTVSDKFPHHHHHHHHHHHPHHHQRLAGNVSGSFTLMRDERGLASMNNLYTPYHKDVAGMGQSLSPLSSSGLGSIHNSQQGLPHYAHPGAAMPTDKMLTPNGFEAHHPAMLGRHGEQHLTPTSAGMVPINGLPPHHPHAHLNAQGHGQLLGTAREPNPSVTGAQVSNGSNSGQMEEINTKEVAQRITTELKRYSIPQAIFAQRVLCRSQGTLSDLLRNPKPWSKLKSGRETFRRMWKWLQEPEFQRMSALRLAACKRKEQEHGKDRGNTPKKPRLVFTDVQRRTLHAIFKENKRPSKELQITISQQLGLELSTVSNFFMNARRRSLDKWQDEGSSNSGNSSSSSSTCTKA
Chain of Hypoxia-inducible factor 1-alpha (Homo sapiens) (Q16665 whole entry, looked up): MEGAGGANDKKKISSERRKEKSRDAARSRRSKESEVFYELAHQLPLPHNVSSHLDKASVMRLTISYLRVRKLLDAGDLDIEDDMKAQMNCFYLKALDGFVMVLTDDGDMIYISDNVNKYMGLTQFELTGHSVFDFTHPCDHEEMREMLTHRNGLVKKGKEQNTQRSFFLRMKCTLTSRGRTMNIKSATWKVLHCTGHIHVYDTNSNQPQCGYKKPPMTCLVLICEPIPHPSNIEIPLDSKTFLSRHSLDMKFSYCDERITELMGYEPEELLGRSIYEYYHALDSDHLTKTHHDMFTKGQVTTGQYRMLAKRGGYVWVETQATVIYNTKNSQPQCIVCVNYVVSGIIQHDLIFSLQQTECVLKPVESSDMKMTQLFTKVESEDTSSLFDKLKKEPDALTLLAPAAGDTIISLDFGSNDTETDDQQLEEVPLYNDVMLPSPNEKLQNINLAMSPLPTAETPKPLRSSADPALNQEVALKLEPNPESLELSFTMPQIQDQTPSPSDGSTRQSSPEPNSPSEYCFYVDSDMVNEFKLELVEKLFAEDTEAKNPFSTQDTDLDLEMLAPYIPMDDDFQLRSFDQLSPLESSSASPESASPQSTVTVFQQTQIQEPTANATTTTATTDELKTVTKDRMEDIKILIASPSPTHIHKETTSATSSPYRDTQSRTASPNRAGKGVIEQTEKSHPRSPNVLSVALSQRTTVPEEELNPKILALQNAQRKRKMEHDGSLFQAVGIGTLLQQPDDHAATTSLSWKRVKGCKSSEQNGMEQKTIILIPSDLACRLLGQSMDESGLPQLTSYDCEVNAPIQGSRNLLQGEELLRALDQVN
Chain of Transcription factor Sp1 (Homo sapiens) (P08047 whole entry, looked up): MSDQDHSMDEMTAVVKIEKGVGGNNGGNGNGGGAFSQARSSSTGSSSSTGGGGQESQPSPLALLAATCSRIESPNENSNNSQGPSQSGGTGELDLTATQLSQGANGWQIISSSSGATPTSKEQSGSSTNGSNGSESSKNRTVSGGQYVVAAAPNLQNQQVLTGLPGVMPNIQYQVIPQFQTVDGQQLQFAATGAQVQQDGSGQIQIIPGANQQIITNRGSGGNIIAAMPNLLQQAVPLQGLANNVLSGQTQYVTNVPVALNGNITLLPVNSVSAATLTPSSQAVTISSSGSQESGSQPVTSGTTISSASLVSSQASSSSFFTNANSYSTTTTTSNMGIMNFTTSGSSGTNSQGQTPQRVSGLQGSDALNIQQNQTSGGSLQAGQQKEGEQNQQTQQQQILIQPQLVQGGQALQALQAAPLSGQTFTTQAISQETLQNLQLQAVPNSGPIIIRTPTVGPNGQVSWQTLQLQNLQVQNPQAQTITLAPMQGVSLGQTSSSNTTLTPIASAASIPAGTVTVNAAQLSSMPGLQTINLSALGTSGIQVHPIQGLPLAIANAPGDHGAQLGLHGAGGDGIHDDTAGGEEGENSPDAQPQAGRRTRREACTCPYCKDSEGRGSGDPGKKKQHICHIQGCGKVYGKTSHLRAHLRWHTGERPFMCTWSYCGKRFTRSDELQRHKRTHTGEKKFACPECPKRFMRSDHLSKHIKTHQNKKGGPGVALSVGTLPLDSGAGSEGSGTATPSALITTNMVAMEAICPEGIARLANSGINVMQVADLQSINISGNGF
Chain of Paired box protein Pax-6 (Homo sapiens) (P26367 whole entry, looked up): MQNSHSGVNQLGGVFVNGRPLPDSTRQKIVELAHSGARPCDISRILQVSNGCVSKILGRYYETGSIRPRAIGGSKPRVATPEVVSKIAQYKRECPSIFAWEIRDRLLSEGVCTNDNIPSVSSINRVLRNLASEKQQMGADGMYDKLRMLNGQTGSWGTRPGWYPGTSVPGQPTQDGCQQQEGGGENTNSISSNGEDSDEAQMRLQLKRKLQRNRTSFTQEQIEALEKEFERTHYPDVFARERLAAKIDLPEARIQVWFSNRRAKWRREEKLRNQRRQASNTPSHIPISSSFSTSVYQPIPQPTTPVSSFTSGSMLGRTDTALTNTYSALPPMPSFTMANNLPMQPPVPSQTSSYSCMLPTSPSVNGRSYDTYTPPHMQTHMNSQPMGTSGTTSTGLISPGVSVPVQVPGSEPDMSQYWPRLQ

CCOC(=O)N1CCC(=C2c3ccc(Cl)cc3CCc3cccnc32)CC1
inactive: [1] | [3] | [4] | [5] | [6] | [11] | [12] | [13] | [14]
active: [2] 7.19 µM | [7] 10.7 µM | [8] 0.933 µM | [9] 7.79 µM | [10] 3.42 µM | [15] 7.49 µM | [16] 8.07 µM

CCCCCCCOC(=O)CCC
inactive: [1] | [2] | [3] | [4] | [17] | [6] | [7] | [8] | [9] | [19] | [10] | [11] | [12] | [13] | [14] | [16]
active: [18] 48 µM

CC(=O)C=CC1C(C)=CCC(C)C1(C)C (configuration not stated)
active: [18] 0.972 µM
inactive: [1] | [2] | [3] | [4] | [17] | [5] | [7] | [8] | [9] | [19] | [10] | [11] | [13] | [14] | [15] | [16]

O=C(c1ccccc1)c1ccc(O)c(O)c1O
active: [17] 61.2 µM | [18] 26.9 µM
inactive: [1] | [2] | [3] | [4] | [6] | [7] | [9] | [19] | [10] | [11] | [12] | [13] | [14] | [15] | [16]

C=C1C2CCC(C2)C1(C)C (configuration not stated)
inactive: [1] | [2] | [3] | [4] | [17] | [5] | [8] | [9] | [19] | [10] | [11] | [12] | [13] | [14] | [15]
active: [18] 31.4 µM

C=CC(C)(CCC=C(C)C)OC(=O)C(C)C (configuration not stated)
inactive: [1] | [2] | [3] | [4] | [5] | [6] | [7] | [9] | [19] | [10] | [12] | [13] | [14] | [15] | [16]

CCN(CC)c1ccc(C(=O)c2ccccc2C(=O)O)c(O)c1
active: [8] 1.89 µM | [18] 1.09 µM
inactive: [1] | [2] | [3] | [4] | [17] | [7] | [9] | [10] | [11] | [13] | [14] | [15] | [16]

CC(C)c1ccc2cc(C(C)C)ccc2c1
inactive: [1] | [2] | [3] | [4] | [5] | [6] | [7] | [9] | [10] | [13] | [14] | [15] | [16]
active: [11] 59.9 µM
